NadD inh: blocks S. aureus nicotinate mononucleotide adenylyltransferase; inhibition, % at 20 µM; AID 602399; purified NadD enzyme, colorimetric absorbance read-out; actives 0.78% (n = 360,000); in the data active = inhibition above about 26%
DAGLB inh: diacylglycerol lipase beta (human) inhibition; actives 0.059% (n = 340,000); HEK293T DAGLB membrane lysate, EnzChek fluorogenic substrate; Q8NCG7; inhibition, % at 5.17 µM; in the data active = inhibition above about 34%;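 note: 0% = enzyme with vehicle and 100% = wells lacking enzyme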
ARNT TACC3 PPI: ARNT/TACC3 interaction disruption; Q9Y6A5; AlphaScreen His-ARNT PAS-B/GST-TACC3 binding, luminescence; TACC3 fragment carries E629A point mutation; inhibition, % at 9.99 µM; actives 0.66% (n = 390,000);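 active = mean inhibition of replicates at least 50% and at least half of replicates each reaching 50%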;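 note: 0% = complete ARNT plus TACC3 wells and 100% = ARNT alone without TACC3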
Neddylation inh: inhibitors of human cullin neddylation; actives 0.58% (n = 360,000); TR-FRET cullin neddylation, biochemical; inhibition, % at 25 µM; AID 651699; P61081+Q13564; in the data active = inhibition above about 36%
HGIII-sPLA2 inh: Blocks human group III sPLA2 activity; Q9NZ20; QFRET BODIPY PC-A2 liposome hydrolysis, fluorescence; inhibition, % at 12.2 µM; actives 0.56% (n = 370,000); AID 743126;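 active = inhibition above mean plus 3 SD of compounds lying within the high and low control bounds, cut at about 19% in these data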;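 note: 0% = median of test compound wells and 100% = no enzyme DMSO wells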
NadD inh conf: NadD (S. aureus) inhibition, single concentration confirmation | shares compounds with NadD inh | purified S. aureus NadD, colorimetric enzyme assay | inhibition, % at 20 µM | actives 13% (n = 2,000); in the data active = inhibition mostly above about 42%, no sharp cut-off; inactive = mostly below about 42%
Neddyl conf: cullin neddylation inhibition, confirmation | actives 13% (n = 1,800) | calls only at 25 µM | TR-FRET cullin neddylation biochemical assay | AID 652217 | shares compounds with Neddylation inh; in the data active = inhibition above about 40%;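 note: neddylation substrate is the cullin 1 ring ligase complex with SKP2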
hGIII sPLA2 conf: human GIII-sPLA2 inhibition, confirmation | shares compounds with HGIII-sPLA2 inh | recombinant hGIII-sPLA2, BODIPY PC-A2 QFRET fluorescence | inhibition, % at 12.2 µM | actives 34% (n = 2,000) | AID 743280;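 active = mean inhibition across triplicates above the hit cutoff set in the earlier primary screen, cut at about 19% in these data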;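 note: 0% = enzyme with DMSO and 100% = DMSO wells lacking enzyme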
535nm interf: optically interferes with 535nm fluorescence in sPLA2 counter-screen | BODIPY FL product fluorescence interference, QFRET | shares compounds with HGIII-sPLA2 inh | AID 743282 | actives 8.5% (n = 2,000) | inhibition, % at 12.2 µM;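 active = average inhibition above the solvent-only control mean plus 3 SD, cut at about 6% in these data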;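 note: 0% = DMSO with substrate plus product and 100% = DMSO with substrate alone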
An asterisk follows results filed as active; i = inactive; / = no result given; ! = not confirmed by another sample. Shown are actives, neighbours in structure and some others; about 2% of the full set was active somewhere.

SMILES	NadD inh	DAGLB inh	ARNT TACC3 PPI	Neddylation inh	HGIII-sPLA2 inh	NadD inh conf	others
NNC(=O)c1oc2nc(-c3ccccc3)cc(-c3ccccc3)c2c1N	31*	1	/	41*	-6	12	Neddyl conf=i
O=C(Nc1nnc(-c2ccc3c(c2)OCCO3)o1)c1ccc(Cc2ccccc2)cc1	48*	0	-3	15	-3	8
COc1cc2c(c(OC)c1O)C(=O)CO2	-2	-2	36	-5	-4	/
CC(C)(C)c1csc(NC(=O)c2ccccc2O)n1	-1	-3	0	/	-23	/
C=CCNC(=S)/N=c1/ccccn1C	-1	-3	-2	16	1	/
CNC(=O)C[C@H]1CC[C@@H]2[C@@H](COc3ccc(NC(=O)c4cscn4)cc3C(=O)N2C)O1	/	/	-5	/	/	/
C[C@@H]1CCCCO[C@H](CN(C)C(=O)Nc2ccc3c(c2)OCO3)[C@H](C)CN([C@H](C)CO)C(=O)c2cc(NS(=O)(=O)c3cn(C)cn3)ccc2O1	/	/	5	/	/	/
COc1ccc(C(=O)/C=C/c2ccccc2)c(O)c1	-3	-8	-20	0	-5	/
COc1ccc(S(=O)(=O)N(C)C[C@H]2Oc3ccc(NC(=O)C4CC4)cc3CC(=O)N([C@H](C)CO)C[C@H]2C)cc1	/	/	2	/	/	/
CCC(=O)Nc1ccc2c(c1)C(=O)N(C)[C@@H]1CC[C@@H](CC(=O)NCc3ccccc3)O[C@@H]1CO2	/	/	-9	/	/	/
CC(C)n1c(=S)[nH]c2scc(-c3cccs3)c2c1=O	30*	5	30	-3	23*	67*	hGIII sPLA2 conf=48*;535nm interf=9.6*
Cc1cc2nc(/N=C(\N)NC(=O)N3c4ccccc4Sc4ccccc43)nc(C)c2cc1C	27*!	-2	0	-47	21*	8	hGIII sPLA2 conf=2;535nm interf=0
COc1ccc2oc(C(=O)Nc3nc(-c4ccccn4)cs3)c(C)c2c1	34*	-6	21	28	22*	2	hGIII sPLA2 conf=25*;535nm interf=-1

Compound activity: PubChem BioAssay, several laboratories
